Experimental data: PubChem BioAssay
For some of these results: Potency and affinity values are given separately. Activity calls are given as the source filed them. Unless noted, how the calls were made is not given here.

Tests used:
[1] = antimalarial activity against Dd2 strain (AID 2302;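 active means growth inhibition above 50% at the single 2 µM test dose, taken to imply half-maximal potency below 2 µM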;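 further: 0% = DMSO untreated growth and 100% = chloroquine plus artemisinin killed control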); details: P. falciparum Dd2 in RBCs, LDH growth readout, 72 h; at 2 µM; stronger effect = higher value
[2] = HepG2 cytotoxicity, primary screen, cytotoxicity control for P. falciparum antimalarial project, cell-based, ATP luminescence (AID 2303;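 active means inhibition above 50%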;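 further: 0% = DMSO wells and 100% = digitonin-killed cells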); details: HepG2 viability, 24-48 h, at 10 µM, stronger effect = higher value
[3] = molecular target: L-lactate dehydrogenase (Plasmodium falciparum (isolate CDC / Honduras)) (UniProt Q27743); test: PfLDH activity inhibition – cell lysate, 3D7 strain, counter-screen for P. falciparum growth inhibition project (AID 2304);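 further: 0% = vehicle and 100% = reference inhibitor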; details: P. falciparum 3D7 crude extract, LDH APAD/NBT absorbance; at 2 µM; stronger effect = higher value
Sequence of L-lactate dehydrogenase (Plasmodium falciparum (isolate CDC / Honduras)) (Q27743 whole entry, looked up): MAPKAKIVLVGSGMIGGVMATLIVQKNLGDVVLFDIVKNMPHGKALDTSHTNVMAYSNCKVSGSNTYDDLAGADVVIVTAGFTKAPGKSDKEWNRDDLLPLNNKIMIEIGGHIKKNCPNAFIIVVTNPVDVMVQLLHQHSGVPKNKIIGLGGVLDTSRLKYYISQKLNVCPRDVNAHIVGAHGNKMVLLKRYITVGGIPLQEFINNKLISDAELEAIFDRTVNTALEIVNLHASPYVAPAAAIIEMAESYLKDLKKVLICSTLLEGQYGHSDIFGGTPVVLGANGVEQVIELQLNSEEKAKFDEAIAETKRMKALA

[4] = inhibition of 3D7 malaria parasite growth – strain 3D7 (AID 2306);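 further: 0% = DMSO wells and 100% = chloroquine plus artemisinin control wells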; details: P. falciparum 3D7 erythrocytic growth, LDH absorbance, 72 h; at 2 µM; stronger effect = higher value
[5] = molecular target: Calcium-dependent protein kinase 1 (Plasmodium falciparum (isolate 3D7)) (UniProt P62344); test: PfCDPK1 kinase inhibitors, biochemical, TCAMS library (AID 1159585; cut-off not given, nearly all actives have IC50 up to about 0.98 µM;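 further: inhibitors leave more ATP so luminescence rises with inhibition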); details: recombinant PfCDPK1, Kinase-Glo ATP depletion luminescence
Sequence of Calcium-dependent protein kinase 1 (Plasmodium falciparum (isolate 3D7)) (P62344 whole entry, looked up): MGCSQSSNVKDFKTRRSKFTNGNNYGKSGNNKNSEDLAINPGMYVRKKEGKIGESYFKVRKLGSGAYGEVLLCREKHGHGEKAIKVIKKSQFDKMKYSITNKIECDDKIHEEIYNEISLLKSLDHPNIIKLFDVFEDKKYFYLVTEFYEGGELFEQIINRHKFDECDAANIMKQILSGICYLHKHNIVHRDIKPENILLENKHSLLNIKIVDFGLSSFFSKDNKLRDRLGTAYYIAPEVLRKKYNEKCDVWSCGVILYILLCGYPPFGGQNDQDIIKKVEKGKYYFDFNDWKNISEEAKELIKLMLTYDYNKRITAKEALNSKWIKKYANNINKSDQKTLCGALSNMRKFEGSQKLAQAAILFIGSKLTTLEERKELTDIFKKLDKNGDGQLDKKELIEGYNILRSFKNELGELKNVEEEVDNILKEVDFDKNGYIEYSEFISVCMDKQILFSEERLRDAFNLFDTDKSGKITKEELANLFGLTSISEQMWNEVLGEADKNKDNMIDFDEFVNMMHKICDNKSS

[6] = molecular target: Plasmodium falciparum protein kinase 6 (PK6, PF3D7_1337100) (UniProt Q8IDW1); test: PfPK6 kinase inhibitors, biochemical, TCAMS library (AID 1159586); details: recombinant PfPK6, Kinase-Glo ATP depletion luminescence
Sequence of Plasmodium falciparum protein kinase 6 (PK6, PF3D7_1337100) (Q8IDW1 1-305): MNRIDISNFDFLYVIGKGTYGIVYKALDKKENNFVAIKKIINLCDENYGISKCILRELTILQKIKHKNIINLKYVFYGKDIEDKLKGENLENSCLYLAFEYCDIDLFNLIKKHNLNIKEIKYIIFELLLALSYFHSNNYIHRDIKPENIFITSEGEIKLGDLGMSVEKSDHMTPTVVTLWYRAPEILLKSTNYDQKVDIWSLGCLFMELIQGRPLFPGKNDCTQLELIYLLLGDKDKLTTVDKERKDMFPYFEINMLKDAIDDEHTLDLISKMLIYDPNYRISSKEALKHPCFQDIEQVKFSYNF

[7] = molecular target: Protein kinase 7 (PK7), Plasmodium falciparum 3D7 (PF3D7_0213400) (UniProt Q7YTF7); test: inhibition of Plasmodium PK7 catalytic activity – biochemical, TCAMS antimalarial set, Kinase-Glo luminescence (AID 1159587); details: recombinant PfPK7, Kinase-Glo ATP depletion luminescence
Sequence of Protein kinase 7 (PK7), Plasmodium falciparum 3D7 (PF3D7_0213400) (Q7YTF7 1-343): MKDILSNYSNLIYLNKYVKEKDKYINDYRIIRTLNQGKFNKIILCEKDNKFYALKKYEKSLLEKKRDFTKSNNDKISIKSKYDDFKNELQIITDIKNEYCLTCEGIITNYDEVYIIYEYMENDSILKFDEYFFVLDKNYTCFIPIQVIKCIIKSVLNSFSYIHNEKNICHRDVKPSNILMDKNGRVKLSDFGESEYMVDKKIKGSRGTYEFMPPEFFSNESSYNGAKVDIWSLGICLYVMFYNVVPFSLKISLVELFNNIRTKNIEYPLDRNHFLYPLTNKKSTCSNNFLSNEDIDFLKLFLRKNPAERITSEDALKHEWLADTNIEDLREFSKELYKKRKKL

[8] = molecular target: Calcium-dependent protein kinase 4 (Plasmodium falciparum (isolate 3D7)) (UniProt Q8IBS5); test: PfCDPK4 kinase inhibitors, biochemical, TCAMS library (AID 1159588; cut-off not given, nearly all actives have IC50 up to about 0.91 µM); details: recombinant PfCDPK4, Kinase-Glo ATP depletion luminescence
Sequence of Calcium-dependent protein kinase 4 (Plasmodium falciparum (isolate 3D7)) (Q8IBS5 whole entry, looked up): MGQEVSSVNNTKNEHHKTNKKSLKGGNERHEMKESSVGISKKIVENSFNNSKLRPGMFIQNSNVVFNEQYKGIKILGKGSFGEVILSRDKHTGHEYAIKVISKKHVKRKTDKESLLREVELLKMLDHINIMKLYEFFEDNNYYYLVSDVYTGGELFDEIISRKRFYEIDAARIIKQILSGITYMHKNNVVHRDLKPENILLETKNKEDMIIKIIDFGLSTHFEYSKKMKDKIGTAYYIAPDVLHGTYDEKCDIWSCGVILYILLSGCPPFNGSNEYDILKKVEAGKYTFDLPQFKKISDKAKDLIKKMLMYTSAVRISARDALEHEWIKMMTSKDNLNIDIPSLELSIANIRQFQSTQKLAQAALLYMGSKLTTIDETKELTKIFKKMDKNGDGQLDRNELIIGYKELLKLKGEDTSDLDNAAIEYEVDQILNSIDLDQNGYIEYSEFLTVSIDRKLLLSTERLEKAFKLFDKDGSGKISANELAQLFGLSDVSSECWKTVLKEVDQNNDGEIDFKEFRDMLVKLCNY

Cc1[nH]c(C)c(-c2ccc(Oc3ccc(Cl)cc3)cc2)c(=O)c1Br
inactive: inhibition [2] 12% | inhibition [3] -4% | outcome [5] | outcome [6] | outcome [7] | outcome [8]
active: growth inhibition [1] 96% | growth inhibition [4] 97%

O=C(Nc1cccc(-c2cccc(-c3nc4ccc(F)cc4[nH]3)c2)c1)c1csnn1
inactive: growth inhibition [1] 29% | inhibition [2] 23% | inhibition [3] -4% | outcome [5] | outcome [6] | outcome [7] | outcome [8]
active: growth inhibition [4] 95%

CCCCOC(=O)c1ccc(NC(=O)Nc2ccc(Cn3ncc(N4CCCNCC4)c(Cl)c3=O)cc2)cc1
active: growth inhibition [1] 74% | growth inhibition [4] 92%
inactive: inhibition [2] 2% | inhibition [3] 2% | outcome [5] | outcome [6] | outcome [7] | outcome [8]

Cc1ccccc1C1CCN(C2CCC(NC(=O)/C=C/c3ccc(C#N)cc3)CC2)CC1 (stereo not drawn)
active: growth inhibition [4] 87%
inactive: growth inhibition [1] 13% | inhibition [2] 39% | inhibition [3] 0% | outcome [5] | outcome [6] | outcome [7] | outcome [8]

O=C(NCC1CC1)C1CCN(C(c2ccccc2)c2cc(F)cc(F)c2)CC1 (stereo not drawn)
active: growth inhibition [1] 95% | growth inhibition [4] 99%
inactive: inhibition [2] -3% | inhibition [3] 9% | outcome [5] | outcome [6] | outcome [7] | outcome [8]

CC(C)(C)C(=O)Nc1ccccc1Oc1ccc(Cl)cc1
inactive: inhibition [3] 7% | outcome [5] | outcome [6] | outcome [7] | outcome [8]
active: growth inhibition [1] 96% | inhibition [2] 54% | growth inhibition [4] 92%

COc1ccccc1C1CCN(CCCCNC(=O)c2ccc(/C=C/c3cc(Cl)cc(Cl)c3)cc2)CC1
active: growth inhibition [4] 96%
inactive: growth inhibition [1] 30% | inhibition [2] 36% | inhibition [3] 9% | outcome [5] | outcome [6] | outcome [7] | outcome [8]

CCN(CC)CCN(Cc1ccc(-c2ccc(C(F)(F)F)cc2)cc1)C(=O)Cn1c(CCc2cccc(F)c2F)cc(=O)c2c1CCCC2
active: growth inhibition [1] 95% | inhibition [2] 93% | growth inhibition [4] 100%
inactive: inhibition [3] 1% | outcome [5] | outcome [6] | outcome [7] | outcome [8]

CCOc1ccc2c(NN=Cc3cccc(OC)c3)cc(C)nc2c1
inactive: inhibition [2] 38% | inhibition [3] -5% | outcome [5] | outcome [6] | outcome [7] | outcome [8]
active: growth inhibition [1] 81% | growth inhibition [4] 97%

COc1cc(C)nc2ccc(NC(=O)c3cc(C(F)(F)F)cc(C(F)(F)F)c3)cc12
inactive: inhibition [2] 16% | inhibition [3] 0% | outcome [5] | outcome [6] | outcome [7] | outcome [8]
active: growth inhibition [1] 99% | growth inhibition [4] 101%

Cc1[nH]c2ccccc2c1CC1CCN(CC2CCN(C(=O)/C=C/c3ccc(Cl)c(Cl)c3)CC2)CC1
inactive: growth inhibition [1] 14% | inhibition [2] 34% | inhibition [3] -3% | outcome [5] | outcome [6] | outcome [7] | outcome [8]
active: growth inhibition [4] 92%

O=C(NCCNc1nc(NCCNC(=O)Nc2ccccc2)c2ccc(=O)n(-c3c(F)cccc3F)c2n1)Nc1ccccc1
active: growth inhibition [1] 87% | growth inhibition [4] 94%
inactive: inhibition [2] 1% | inhibition [3] 6% | outcome [5] | outcome [6] | outcome [7] | outcome [8]

CC(C)C[C@H](NC(=O)c1cc2cc(OCCN3CCNCC3)ccc2o1)C(=O)NC1CC[C@@H](C)N(C(=O)Nc2ccc(Cl)cc2)CC1=O (stereo partly drawn)
inactive: inhibition [2] -3% | inhibition [3] 6% | outcome [5] | outcome [6] | outcome [7] | outcome [8]
active: growth inhibition [1] 92% | growth inhibition [4] 90%

COc1cccc(C(O)CNc2ccnc(Nc3cccc(-c4csc(C)n4)c3)n2)c1 (stereo not drawn)
inactive: inhibition [2] 38% | inhibition [3] -8% | outcome [5] | outcome [6] | outcome [7] | outcome [8]
active: growth inhibition [1] 73% | growth inhibition [4] 99%

O=C(N[C@H]1CCN(CCc2ccc(O[C@H]3CCNC3)c(F)c2)C1)c1ccc(Cl)c(Cl)c1
active: growth inhibition [4] 95%
inactive: growth inhibition [1] 23% | inhibition [2] 39% | inhibition [3] 2% | outcome [5] | outcome [6] | outcome [7] | outcome [8]

CCCCNC(=O)c1[nH]c2c(NC(=O)COc3ccccc3)cccc2c1-c1cccc(NC(=O)C(N)CO)c1 (stereo not drawn)
inactive: growth inhibition [1] -3% | inhibition [2] 11% | inhibition [3] -3% | outcome [5] | outcome [6] | outcome [7] | outcome [8]
active: growth inhibition [4] 87%

CN1CCN(c2ccnc3ccc(NC(=O)Cc4ccc(OCc5ccccc5)cc4)cc23)CC1
inactive: inhibition [2] 6% | inhibition [3] -1% | outcome [5] | outcome [6] | outcome [7] | outcome [8]
active: growth inhibition [1] 89% | growth inhibition [4] 100%

COc1ccc2nccc([C@@H](O)CN3CCC(NC(=O)c4[nH]c5ccccc5c4-c4ccccc4)CC3)c2c1
inactive: inhibition [2] 18% | inhibition [3] 0% | outcome [5] | outcome [6] | outcome [7] | outcome [8]
active: growth inhibition [1] 68% | growth inhibition [4] 96%

Cc1nc(-c2nc(NCc3ccccn3)ncc2-c2ccsc2)sc1C
active: growth inhibition [1] 87% | growth inhibition [4] 92%
inactive: inhibition [2] -2% | inhibition [3] 4% | outcome [5] | outcome [6] | outcome [7] | outcome [8]

O=S(=O)(c1cc2ccccc2s1)N(CCC(O)(C(F)(F)F)C(F)(F)F)Cc1cccc(O)c1
active: growth inhibition [1] 99% | growth inhibition [4] 100%
inactive: inhibition [2] -1% | inhibition [3] 0% | outcome [5] | outcome [6] | outcome [7] | outcome [8]

CCCCCc1ccc(N2C(N)=NC(N)=NC2(C)C)cc1
active: inhibition [2] 59% | growth inhibition [4] 95%
inactive: growth inhibition [1] 1% | inhibition [3] -6% | outcome [5] | outcome [6] | outcome [7] | outcome [8]

O=C(N[C@@H](Cc1ccccc1)[C@H](O)CNC1CCCCC1)c1cc(C2CCCC2)cc(N2CCCC2=O)c1
inactive: inhibition [2] 17% | inhibition [3] 0% | outcome [5] | outcome [6] | outcome [7] | outcome [8]
active: growth inhibition [1] 98% | growth inhibition [4] 100%

Cc1cc(=O)c(-c2cccc(Oc3ccc(Cl)cc3)c2)c(C)[nH]1
active: growth inhibition [1] 95% | growth inhibition [4] 96%
inactive: inhibition [2] -2% | inhibition [3] -4% | outcome [5] | outcome [6] | outcome [7] | outcome [8]

Fc1ccc2nc(-c3ccc(-c4ccc(CNCC5CCCO5)cc4)s3)[nH]c2c1 (stereo not drawn)
inactive: inhibition [2] 30% | inhibition [3] -2% | outcome [5] | outcome [6] | outcome [7] | outcome [8]
active: growth inhibition [1] 99% | growth inhibition [4] 100%

CC(C)(C)OC(=O)NCc1ccc(Nc2nnc(-c3ccc(OCC(=O)NC[C@@H]4CC[C@H]5C[C@@H]4C5(C)C)c([N+](=O)[O-])c3)o2)cc1
inactive: inhibition [2] 29% | inhibition [3] -3% | outcome [5] | outcome [6] | outcome [7] | outcome [8]
active: growth inhibition [1] 52% | growth inhibition [4] 94%

O=C(c1ccc(-c2ccc(-c3nc4ccc(C(F)(F)F)cc4[nH]3)s2)cc1)N1CCN(CCc2ccccc2)CC1
inactive: inhibition [2] 23% | inhibition [3] -5% | outcome [5] | outcome [6] | outcome [7] | outcome [8]
active: growth inhibition [1] 60% | growth inhibition [4] 98%

Cc1cc(NC(=O)[C@H](CC2CCCCC2)Nc2ccc(C#N)c3ccccc23)ccc1F
inactive: inhibition [2] 21% | inhibition [3] -6% | outcome [5] | outcome [6] | outcome [7] | outcome [8]
active: growth inhibition [1] 99% | growth inhibition [4] 102%

COc1ccc(OC)c(NC(=O)C2c3ccccc3C(=O)N(CC(C)C)C2c2cccs2)c1 (stereo not drawn)
active: growth inhibition [1] 66% | growth inhibition [4] 100%
inactive: inhibition [2] 9% | inhibition [3] -5% | outcome [5] | outcome [6] | outcome [7] | outcome [8]

N#Cc1ccccc1C1CCN(C2CCC(Nc3cc(-c4cccnc4)ccn3)CC2)CC1 (stereo not drawn)
active: growth inhibition [1] 78% | growth inhibition [4] 100%
inactive: inhibition [2] 38% | inhibition [3] 5% | outcome [5] | outcome [6] | outcome [7] | outcome [8]

O=C(NCCc1ccc(Cl)c(Cl)c1)[C@@H]1CCCN1C(=O)c1ccc(O)c(-c2cccc(C(F)(F)F)c2)c1
inactive: inhibition [2] 0% | inhibition [3] -7% | outcome [5] | outcome [6] | outcome [7] | outcome [8]
active: growth inhibition [1] 82% | growth inhibition [4] 97%

CNC(=S)NCc1cnc2ccccn12
active: growth inhibition [4] 97%
inactive: growth inhibition [1] -2% | inhibition [2] -2% | inhibition [3] 3% | outcome [5] | outcome [6] | outcome [7] | outcome [8]

Cc1cccc2[nH]c(-c3ccc(-c4cccc(CNCCCNS(C)(=O)=O)c4)cc3)nc12
active: growth inhibition [4] 99%
inactive: growth inhibition [1] 5% | inhibition [2] 5% | inhibition [3] 2% | outcome [5] | outcome [6] | outcome [7] | outcome [8]

Cc1ccc2nc(-c3ccccc3Nc3ccnc4cc(-c5nccs5)ccc34)[nH]c2c1
active: growth inhibition [1] 100% | growth inhibition [4] 101%
inactive: inhibition [2] 40% | inhibition [3] -5% | outcome [5] | outcome [6] | outcome [7] | outcome [8]

O=C(Nc1nc(-c2ccccn2)cs1)c1ccccc1COc1ccccc1
active: growth inhibition [4] 83%
inactive: growth inhibition [1] 42% | inhibition [2] 34% | inhibition [3] -2% | outcome [5] | outcome [6] | outcome [7] | outcome [8]

COc1ccc2nccc(NN=Cc3cccc(C)n3)c2c1
active: growth inhibition [1] 99% | growth inhibition [4] 100%
inactive: inhibition [2] 16% | inhibition [3] 3% | outcome [5] | outcome [6] | outcome [7] | outcome [8]

N#Cc1ccc2c(c1)CCN(CCC1CCC(NC(=O)/C=C/c3ccc4ccccc4c3)CC1)CC2 (stereo not drawn)
inactive: growth inhibition [1] 12% | inhibition [2] 20% | inhibition [3] 4% | outcome [5] | outcome [6] | outcome [7] | outcome [8]
active: growth inhibition [4] 97%

CC(C)c1ccc(NC(=O)Nc2ccc(CCNCCCc3ccccc3)cc2)cc1
active: growth inhibition [1] 56% | growth inhibition [4] 101%
inactive: inhibition [2] 22% | inhibition [3] 1% | outcome [5] | outcome [6] | outcome [7] | outcome [8]

O=C(CN1CCN(C(=O)c2ccco2)CC1)Nc1ccccc1Br
inactive: inhibition [2] 15% | inhibition [3] -4% | outcome [5] | outcome [6] | outcome [7] | outcome [8]
active: growth inhibition [1] 96% | growth inhibition [4] 97%

CC=Cc1cc(Cc2cnc(N)nc2N)cc(CCC)c1OC
inactive: growth inhibition [1] 1% | inhibition [2] 16% | inhibition [3] 5% | outcome [5] | outcome [6] | outcome [7] | outcome [8]
active: growth inhibition [4] 97%

O=C(N[C@@H](CC1CCCCC1)C(=O)NC1CC1)c1ccc(O)c(-c2cccc(C(F)(F)F)c2)c1
inactive: growth inhibition [1] 47% | inhibition [2] -5% | inhibition [3] -4% | outcome [5] | outcome [6] | outcome [7] | outcome [8]
active: growth inhibition [4] 99%

COc1ccc(-c2nc(NC(=O)CS(=O)(=O)c3ccc(C)cc3)sc2C)cc1
active: growth inhibition [1] 94% | inhibition [2] 56% | growth inhibition [4] 101%
inactive: inhibition [3] 2% | outcome [5] | outcome [6] | outcome [7] | outcome [8]
